Data reported in PubChem BioAssay.
“And” between values parts separate entries of the source, which are not always exact repeats. Identical values can stand only once. The source made the active and inactive calls. Rule as the data show it, unless noted: active = parasite load remaining mostly below about 12% (no sharp cut-off); inactive = mostly above about 10%. Bridge positions count the residues as written; N and C are the ends. Square brackets hold non-standard residues; d marks the D form. Peptide text beside a SMILES is read from it. * marks the point of attachment. Heptanoyl(6-Me) = CC(C)CCCCC(=O)*; Dab = NCC[CH](N)C(=O)O

Key:
[1] = liver-stage malaria parasite growth inhibition, primary screen, cell-based, HepG2, luciferase luminescence, HepG2 viability (AID 624349);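 also: 100% = mean of DMSO negative control wells on the same plate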; conditions: P. berghei liver stage in HepG2, luciferase luminescence, concentration not given here; parasite load remaining: stronger effect = lower value; viability: measured here: HepG2 viability without parasites
[2] = differential killing of epithelial or mesenchymal cells, primary screen, imaging, PC-3E GFP, TEM4-18 mCherry, co-culture (AID 1345086;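 active = compounds killing one labelled cell type while sparing the other, by normalised counts and ratio limits, not self-fluorescent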;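 as to all read-outs here: cells exposed to compound for 72 h before imaging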;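 as to red/green cell ratio (normalised): normalised mesenchymal count divided by normalised epithelial count so high means epithelial killing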); conditions: imaging cell counts, at 1 µM; for red/green cell ratio (normalised): actives lie on both sides, counts scaled to control wells, 1 = unselective
[3] = sensitizers of A549 cells to miR-34 induction, primary screen, imaging, A549 dox-inducible miR-34, nuclei and caspase counts (AID 1347080;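 active = compounds whose cell count with miR-34 switched on is under 0.7 times the count with it off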); conditions: A549 miR-34 inducible, Hoechst nuclei count, 48 h
[4] = hESC survival regulators, cell-based (AID 493140; call rule not given here;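 also: cells exposed to compounds for four days before counting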); conditions: human embryonic stem cell survival screen; stronger effect = higher value
[5] = measured here: epithelial PC-3E GFP cell survival
[6] = measured here: mesenchymal TEM4-18 mCherry cell survival
[7] = stronger effect = lower value, cell number ratio, induced over uninduced
[8] = measured here: relative caspase fold change +Dox/-Dox
[9] = measured here: total cells with miR-34 induction, stronger effect = lower value
[10] = measured here: total cells without miR-34 induction

| Structure (SMILES) | parasite load remaining [1] | viability [1] | red/green cell ratio (normalised) [2] | normalised cell number [2, 5] | normalised cell number [2, 6] | fold change [3, 7] | fold change [3, 8] | cell count [3, 9] | cell count [3, 10] | survival [4] |
| --- | --- | --- | --- | --- | --- | --- | --- | --- | --- | --- |
| COc1cc(NS(C)(=O)=O)ccc1Cc1c2ccccc2nc2ccccc12 | 41.6% (inactive) | 143% | 0.96 (inactive) | 0.32 | 0.31 | 0.911 (inactive) | 3.12 | 3640 | 4000 |  |
| CO/N=C(/C(=O)NC1C(=O)N2C(C(=O)OC(C)OC(C)=O)=C(COC(N)=O)CSC12)c1ccco1 (stereo not drawn) | 60.6% (inactive) | 138% | 1.1 (inactive) | 0.93 | 1.02 | 0.889 (inactive) | 1.77 | 12300 | 13900 |  |
| CCCCCCCCCCCCCCCC(=O)O[C@@H]1[C@@H](O)[C@@H](O)C([C@H](NC(=O)[C@@H]2C[C@@H](CCC)CN2C)[C@H](C)Cl)O[C@@H]1SC (stereo partly drawn) | 57.3% (inactive) | 113% | 0.93 (inactive) | 1.03 | 0.95 | 0.819 (inactive) | 4.42 | 10800 | 13200 |  |
| C=C(NC(=O)C(=C)NC(=O)c1csc(C2=NC3c4csc(n4)C4NC(=O)c5csc(n5)C(C(C)(O)C(C)O)NC(=O)C5CSC(=N5)C(=CC)NC(=O)C(C(C)O)NC(=O)c5csc(n5)C3(CC2)NC(=O)C(C)NC(=O)C(=C)NC(=O)C(C)NC(=O)C(C(C)CC)NC2C=Cc3c(C(C)O)cc(nc3C2O)C(=O)OC4C)n1)C(N)=O (stereo not drawn) | 64.9% (inactive) and 23.2% (inactive) | 75.8% and 108% | 0.94 (inactive) | 0.8 | 0.75 | 0.829 (inactive) | 1.94 | 9190 | 11100 |  |
| NC[C@H]1O[C@H](OC2[C@@H](N)C[C@@H](N)[C@H](O[C@H]3O[C@H](CO)[C@@H](O)[C@H](N)[C@H]3O)[C@H]2O)[C@H](O)[C@@H](O)[C@@H]1O (stereo partly drawn) | 92.2% (inactive) and 70.3% (inactive) | 72.7% and 101% | 1.25 (inactive) | 0.64 | 0.8 | 0.877 (inactive) | 2 | 11500 | 13200 |  |
| O=C1O[C@H](C(O)CO)C(O)=C1O (stereo partly drawn) | 82.7% (inactive) and 21.4% (inactive) | 69.6% and 79.3% | 1.21 (inactive) | 1.04 | 1.26 | 0.918 (inactive) | 4.48 | 12000 | 13100 |  |
| CC[C@@H]1OC(=O)C[C@@H](O)[C@H](C)[C@@H](O[C@@H]2O[C@H](C)[C@@H](O)[C@H](N(C)C)[C@H]2O)[C@@H](CCN2C[C@H](C)C[C@H](C)C2)C[C@@H](C)C(=O)/C=C/C(C)=C\[C@@H]1CO[C@@H]1O[C@H](C)[C@@H](O)[C@@H](OC)[C@H]1OC | 64.4% (inactive) | 108% | 0.98 (inactive) | 1.1 | 1.07 | 0.885 (inactive) | 3.65 | 12100 | 13600 |  |
| CC(=O)S[C@@H]1CC2=CC(=O)CC[C@]2(C)[C@H]2CC[C@@]3(C)[C@@H](CC[C@@]34CCC(=O)O4)C12 (stereo partly drawn) | 56.6% (inactive) and 46.1% (inactive) | 72.6% and 88.2% | 1.24 (inactive) | 1 | 1.25 | 0.863 (inactive) | 2.19 | 10200 | 11900 |  |
| CCC(C)C1NC(=O)C(CCN)NC(=O)C(NC(=O)C(CCN)NC(=O)C(NC(=O)C(CCN)NC(=O)CCCCC(C)C)C(C)O)CCNC(=O)C(C(C)O)NC(=O)C(CCN)NC(=O)C(CCN)NC(=O)C(C(C)CC)NC1=O (stereo not drawn) ({Heptanoyl(6-Me)}-[Dab]T[Dab][Dab][Dab]II[Dab][Dab]T; lactam 4-C; configuration not given here) | 49.5% (inactive) | 98.1% | 0.79 (inactive) | 1.14 | 0.9 | 0.901 (inactive) | 3.33 | 12400 | 13800 |  |
| CCC(C)C(=O)O[C@H]1C[C@H](O)C=C2C=C[C@H](C)[C@H](CC[C@@H](O)C[C@@H](O)CC(=O)O)C21 (stereo partly drawn) | 152% (inactive) and 58.6% (inactive) | 84.1% and 191% | 0.96 (inactive) | 1.19 | 1.14 | 0.861 (inactive) | 5.53 | 11700 | 13500 |  |
| CC(=O)O[C@]1(C(C)=O)CCC2C3C=C(Cl)C4=CC(=O)CC[C@]4(C)C3CC[C@@]21C (stereo partly drawn) | 113% (inactive) and 26.4% (inactive) | 84% and 106% | 1.17 (inactive) | 1.04 | 1.21 | 0.904 (inactive) | 1.11 | 9770 | 10800 |  |
| CC(=O)Nc1cc2ccccc2oc1=O | 90.5% (inactive) | 77.8% | 0.74 (inactive) | 1.29 | 0.95 | 0.955 (inactive) | 0.792 | 8640 | 9040 | 3.5 (inactive) |
| CC(=O)c1cc2ccccc2oc1=O | 80.8% (inactive) | 96.7% | 0.84 (inactive) | 1.16 | 0.98 | 0.915 (inactive) | 1.42 | 8970 | 9810 | 6.92 (inactive) |
| CC(=O)OCC(=O)[C@@]1(OC(C)=O)[C@@H](C)CC2C3C[C@H](F)C4=CC(=O)C=C[C@]4(C)[C@@]3(F)[C@@H](O)C[C@@]21C (stereo partly drawn) | 202% (inactive) | 105% | 1.18 (inactive) | 1.13 | 1.34 | 0.928 (inactive) | 4.21 | 7220 | 7780 |  |
